The results in this text go back to PubChem BioAssay.

Values without a mark were called inactive. The source made the active and inactive calls.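 The calls were made as follows, unless noted: active = RAM network inhibition above 8.4% in each of two replicates, 3 SD over the compound average; inconclusive = above 8.4% inhibition in only one replicate; inactive = 8.4% inhibition or less in each replicate.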

A short description of the first test: inhibitors of the yeast RAM network, pilot screen, dse1pr::URA3 reporter, 5-FOA selection (AID 869;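 active = inhibition over a set limit, the all-compound mean plus 3 SD, in both replicate runs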;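 also: 0% = DMSO wells with no growth and 100% = 10 µM 1-NA-PP1 with full growth; RAM network block rescues cells from 5-FOA so hits raise OD615 growth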). The conditions noted are these: S. cerevisiae dse1pr::URA3 5-FOA growth, OD615, 2 d; at 10 µM; active compounds read high; strain carries analog-sensitive mutant Cbk1 kinase.
A word on the inhibition: it is the relative decrease from the control value, in per cent. As to `Cn1c(=O)c2c(SCC(=O)N3CCN(c4ccccc4)CC3)nc(C3CC3)nc2n(C)c1=O`, the inhibition was 3.71%.
For `CCOc1ccc(Nc2ncnc3c2cnn3-c2ccccc2)cc1`, the inhibition is 1.29%.
For `Cn1c(NC(=O)CCc2ccccc2)cc(=O)n(C)c1=O`, the inhibition is 0.855%.
Same read-out and setting: then `Cc1ccccc1Nc1ncnc2c1cnn2-c1ccccc1`, with -0.23%; and `CCOc1ccccc1Nc1cc(C)nc2nc(C)nn12`, with 1.67%; and `CCOC(=O)CNC(=O)c1cn(CC(C)C)c(=O)c2cc(OC)c(OC)cc12`, with -0.375%.
As to `COc1ccc2cc(S(=O)(=O)N3CCOCC3)ccc2c1`, the inhibition was 0.075%.
Regarding `COc1ccc(CCNc2nc(=O)[nH]nc2C)cc1OC`, the inhibition was 2.62%.
For `Cc1ccc(Cn2nnc3c(=O)n(Cc4ccccc4C)cnc32)cc1`, the inhibition was 1.68%.
`O=C(NCc1ccco1)c1cnccn1`: the inhibition was 2.81%.
As to `Cc1cccc(OCC2=N/C(=C\N(C)C)C(=O)O2)c1`, the inhibition is 1.48%.
As for `CCSc1nnc(NC(=O)CSc2nc3c(c(=O)n2-c2ccccc2)SCC3)s1`, the inhibition was 2.82%.
In the case of `Clc1ccc(OCc2nnc(-c3ccccc3Br)o2)c(Cl)c1`, the inhibition is 6% (active).
For the molecule `O=C(COC(=O)c1ccccc1Oc1ccccc1)NCc1ccco1`, the inhibition was 2.41%.
As to `CCNC(=O)c1c(C)nc2ccccn12`, the inhibition is -0.1%.
As to `CCCCC(CC)CNC(=O)c1cccs1` (stereo not given), the inhibition is -0.705%.
Regarding `O=C(Sc1nnc(-c2ccccc2)o1)N1c2ccccc2Sc2ccccc21`, the inhibition is 2.49%.
As to `Cc1c(-n2cc(C(=O)O)c(=O)c3cc(F)c(N4CCCC4)c(F)c32)c(=O)n(-c2ccccc2)n1C`, the inhibition is 2.6%.
In the case of `COc1ccc(N2CCN(S(=O)(=O)c3cccc4cccnc34)CC2)cc1`, the inhibition was 0.47%.
Turning to `CCN1CCN(CC(=O)Nc2ccc3c(c2)OCO3)C(=O)C1=O`, the inhibition is 0.7%.
Regarding `CC(=O)Nc1ccc(C(=O)c2ccccc2)cc1`, the inhibition is 0.97%.
On to `Cn1c(=O)cc(N2CCCCC2)[nH]c1=O`, for which the inhibition is 1.59%.
With `Cc1csc2ncc(C(=O)NCc3ccccn3)c(=O)n12`, the inhibition is 1.58%.
As for `Cc1c(C(=O)NCc2ccccn2)sc2nc(-c3ccccc3)cn12`, the inhibition was 0.91%.
Turning to `O=C(CSc1ccc2nnc(-c3ccc(Cl)cc3)n2n1)N1CCN(c2ccccc2)CC1`, the inhibition was -0.195%.
In the case of `O=S(=O)(NCCCN1CCN(c2ccccc2F)CC1)c1cccc2cccnc12`, the inhibition is 0.97%.
On the same count and under the same terms, then `Cc1ccc2cc(CCNS(=O)(=O)c3ccc(F)cc3)c(=O)[nH]c2c1`, with 1.72%; and `COc1ccc(-n2c(Cc3cccn3C)nnc2SCC(=O)N2CCC(C)CC2)cc1`, with 1.42%.
Consider `CNc1oc(C)nc1S(=O)(=O)c1ccccc1`, for which the inhibition was 1.98%.
With `Cc1c(Cl)cccc1NC(=O)CN1C(=O)CSc2ncccc21`, the inhibition was -0.01%.
Same read-out and setting: to `O=C(CCN1CCc2ccccc2C1)Nc1ccccc1` belongs 2.04%; to `COc1cc2c(cc1OC)C1=C(C#N)CN(C3CCCCC3)CN1CC2`, 2.15%; to `O=C1CC(c2ccc(S(=O)(=O)NC3CC3)cc2)CN1` (stereo not given), 0.075%.
Regarding `CCOC(=O)Cn1c(=O)oc2cc(S(=O)(=O)N3CCc4ccccc43)ccc21`, the inhibition is -0.605%.
`O=C1CC(c2ccco2)CC2=C1C1c3ccccc3C(=O)N1c1ccccc1N2` (stereo not given): the inhibition is 1.36%.
Turning to `COc1ccc(Br)cc1C1CC(=O)N2CN(Cc3ccccc3)CSC2=C1C#N` (stereo not given), the inhibition was 2.63%.
Consider `C=C(C)Cn1c(COc2ccccc2)nnc1SCC(=O)O`, for which the inhibition was 0.3%.
For the molecule `Cc1onc(-c2ccccc2Cl)c1C(=O)OCn1nnc2ccccc2c1=O`, the inhibition is 2.41%.
For the molecule `Cc1cc(NC(=O)CSc2nc3c(c(=O)n2-c2ccccc2)SC(C)C3)no1` (stereo not given), the inhibition was 4.66%.
Take `CCOc1ccc(C2CC(c3ccc(F)cc3)n3ncnc3N2)cc1` (stereo not given): the inhibition was 2.65%.

Another test can be described thus: RAM signaling pathway blockade in yeast – S. cerevisiae, Pdr1DBD-CYC8 efflux-inhibited sensitized strain, primary screen (AID 1298).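 Also: 0% = DMSO untreated cells without growth and 100% = 10 µM 1-NA-PP1 full growth; higher means more yeast growth rescued from 5-FOA killing.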 The note with it: S. cerevisiae cbk1-as DSE1-URA3 strain, 5-FOA growth OD615, 2 d; at 50 µM; active compounds read high.
Turning to `Cn1c(=O)c2c(SCC(=O)N3CCN(c4ccccc4)CC3)nc(C3CC3)nc2n(C)c1=O`, the RAM network inhibition is 6.69%.
Same read-out and setting: then `CCOc1ccc(Nc2ncnc3c2cnn3-c2ccccc2)cc1`, with 2.91%; and `Cn1c(NC(=O)CCc2ccccc2)cc(=O)n(C)c1=O`, with -0.05%.
Regarding `Cc1ccccc1Nc1ncnc2c1cnn2-c1ccccc1`, the RAM network inhibition is -0.01%.
Take `CCOc1ccccc1Nc1cc(C)nc2nc(C)nn12`: the RAM network inhibition is -1.47%.
For `CCOC(=O)CNC(=O)c1cn(CC(C)C)c(=O)c2cc(OC)c(OC)cc12`, the RAM network inhibition was 4.17%.
For the molecule `COc1ccc2cc(S(=O)(=O)N3CCOCC3)ccc2c1`, the RAM network inhibition was 1.03%.
For the molecule `COc1ccc(CCNc2nc(=O)[nH]nc2C)cc1OC`, the RAM network inhibition is 0.16%.
Turning to `Cc1ccc(Cn2nnc3c(=O)n(Cc4ccccc4C)cnc32)cc1`, the RAM network inhibition was 8.59%.
As to `O=C(NCc1ccco1)c1cnccn1`, the RAM network inhibition was -0.25%.
As for `Cc1cccc(OCC2=N/C(=C\N(C)C)C(=O)O2)c1`, the RAM network inhibition was 2.9%.
Same read-out and setting: then `CCSc1nnc(NC(=O)CSc2nc3c(c(=O)n2-c2ccccc2)SCC3)s1`, with 4.35%.
`Clc1ccc(OCc2nnc(-c3ccccc3Br)o2)c(Cl)c1`: the RAM network inhibition is 14%.
Take `O=C(COC(=O)c1ccccc1Oc1ccccc1)NCc1ccco1`: the RAM network inhibition was 2.24%.
Still for that read-out and setting: to `CCNC(=O)c1c(C)nc2ccccn12` belongs 0.67%.
With `CCCCC(CC)CNC(=O)c1cccs1` (stereo not given), the RAM network inhibition was -1.28%.
Take `O=C(Sc1nnc(-c2ccccc2)o1)N1c2ccccc2Sc2ccccc21`: the RAM network inhibition was 3.79%.
On the same count and under the same terms, to `Cc1c(-n2cc(C(=O)O)c(=O)c3cc(F)c(N4CCCC4)c(F)c32)c(=O)n(-c2ccccc2)n1C` belongs 5.65%.
Regarding `COc1ccc(N2CCN(S(=O)(=O)c3cccc4cccnc34)CC2)cc1`, the RAM network inhibition is 3.66%.
As to `CCN1CCN(CC(=O)Nc2ccc3c(c2)OCO3)C(=O)C1=O`, the RAM network inhibition is 6.72%.
As for `CC(=O)Nc1ccc(C(=O)c2ccccc2)cc1`, the RAM network inhibition is 0.62%.
Regarding `Cn1c(=O)cc(N2CCCCC2)[nH]c1=O`, the RAM network inhibition is -0.8%.
Same read-out and setting: to `Cc1csc2ncc(C(=O)NCc3ccccn3)c(=O)n12` belongs 1.6%.
As for `Cc1c(C(=O)NCc2ccccn2)sc2nc(-c3ccccc3)cn12`, the RAM network inhibition was 0.57%.
With `O=C(CSc1ccc2nnc(-c3ccc(Cl)cc3)n2n1)N1CCN(c2ccccc2)CC1`, the RAM network inhibition was 3.08%.
`O=S(=O)(NCCCN1CCN(c2ccccc2F)CC1)c1cccc2cccnc12`: the RAM network inhibition is 5.43%.
Take `Cc1ccc2cc(CCNS(=O)(=O)c3ccc(F)cc3)c(=O)[nH]c2c1`: the RAM network inhibition was 1.31%.
For the molecule `COc1ccc(-n2c(Cc3cccn3C)nnc2SCC(=O)N2CCC(C)CC2)cc1`, the RAM network inhibition was 2.73%.
Regarding `CNc1oc(C)nc1S(=O)(=O)c1ccccc1`, the RAM network inhibition is 0.25%.
On the same count and under the same terms, to `Cc1c(Cl)cccc1NC(=O)CN1C(=O)CSc2ncccc21` belongs -0.13%.
Consider `O=C(CCN1CCc2ccccc2C1)Nc1ccccc1`, for which the RAM network inhibition was 2.39%.
Turning to `COc1cc2c(cc1OC)C1=C(C#N)CN(C3CCCCC3)CN1CC2`, the RAM network inhibition was 3.92%.
In the case of `O=C1CC(c2ccc(S(=O)(=O)NC3CC3)cc2)CN1` (stereo not given), the RAM network inhibition was -0.6%.
Take `CCOC(=O)Cn1c(=O)oc2cc(S(=O)(=O)N3CCc4ccccc43)ccc21`: the RAM network inhibition was 2.93%.
Take `O=C1CC(c2ccco2)CC2=C1C1c3ccccc3C(=O)N1c1ccccc1N2` (stereo not given): the RAM network inhibition was 4.2%.
On the same count and under the same terms, then `COc1ccc(Br)cc1C1CC(=O)N2CN(Cc3ccccc3)CSC2=C1C#N` (stereo not given), with 4.51%.
Take `C=C(C)Cn1c(COc2ccccc2)nnc1SCC(=O)O`: the RAM network inhibition was 0.88%.
Consider `Cc1onc(-c2ccccc2Cl)c1C(=O)OCn1nnc2ccccc2c1=O`, for which the RAM network inhibition was 7.77%.
Consider `Cc1cc(NC(=O)CSc2nc3c(c(=O)n2-c2ccccc2)SC(C)C3)no1` (stereo not given), for which the RAM network inhibition was 1.22%.
Take `CCOc1ccc(C2CC(c3ccc(F)cc3)n3ncnc3N2)cc1` (stereo not given): the RAM network inhibition is -0.36%.
